# Assay results: PubChem BioAssay
# Results filed as inconclusive are left out. Calls of active or inactive are those of the source.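 The calls were made as follows, unless noted: active = GFP signal, as percent of the solvent control, above the screen mean plus 3 SD, about 149; inconclusive = no reading because the compound's own fluorescence upset strain identification; inactive = the rest.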
# Legend:
# [1] = rapamycin-like changes in RPL19A-GFP expression – cell-based, S. cerevisiae, multiplex flow cytometry, primary screen (AID 1862; in the data active = percent of DMSO control GFP below about 86%;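 also: lower values mimic rapamycin by blocking the RPL19A rise seen in DMSO cells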); conditions: S. cerevisiae RPL19A-GFP strain, flow cytometry fluorescence, 3 h; at 10 µM; stronger effect = lower value
# [2] = TOR pathway GLN3 branch reporter MEP2-GFP changes – S. cerevisiae, multiplex flow cytometry, primary screen (AID 1867;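 active = GFP response, as percent of the DMSO control, above the screen-wide mean plus 3 SD, about 139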;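 also: median GFP channel fluorescence of barcode-gated MEP2-GFP cells measured by flow cytometry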); conditions: S. cerevisiae MEP2-GFP strain, 3 h, at 10 µM, stronger effect = higher value, 100% means same as DMSO wells
# [3] = TOR pathway RTG branch CIT2 reporter changes – S. cerevisiae, GFP fusion, multiplex flow cytometry, primary screen (AID 1870;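 active = percent response above a set limit, the screen-wide mean plus 3 SD, cut at about 130% in these data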;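 also: barcoded CIT2-GFP strain pooled with four other GFP strains with rapamycin as positive control; median GFP fluorescence per well over plate mean of DMSO wells so 100% = DMSO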); conditions: S. cerevisiae CIT2-GFP expression, 3 h, at 10 µM, stronger effect = higher value
# [4] = TOR pathway LAP4-GFP level changes – S. cerevisiae, multiplex flow cytometry, primary screen (AID 1873); conditions: S. cerevisiae LAP4-GFP expression, 3 h, at 10 µM, stronger effect = higher value
# [5] = yeast AGP1-GFP level changes, GLN3 branch – cell-based, multiplex flow cytometry, S. cerevisiae, primary screen (AID 1887;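 active = GFP signal above the screen-wide mean plus 3 SD, that is over about 124.5% of the solvent control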;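 also: AGP1-GFP fusion strain of S. cerevisiae within a five-strain barcoded multiplex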); conditions: 3 h, at 10 µM, stronger effect = higher value
# [6] = reduced mouse 2C T cell binding to pMHC/ICAM-1 vesicles – MLPCN validation set, flow cytometry, LFA-1/ICAM-1 modulator project, pilot screen (AID 2523;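 active = response below a set limit, under 55% cells CD8-positive and vesicle-bound, and CD8 cells' 90th-percentile brightness under 279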;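 as to vesicle binding response: mean PE anti-B7-1 fluorescence of CD8+ cells relative to row control; 100% = QL9-loaded vesicles with DMSO vehicle in the same plate row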); conditions: 2C mouse CD8+ T cells, at 7 µM, stronger effect = lower value; double positive events: measured here: CD8+/vesicle+ event percentage
# [7] = molecular target: Integrin beta-1 (Homo sapiens) + Integrin alpha-4 (Homo sapiens) (UniProt P13612+P05556); assay: alpha4beta1 integrin LIBS antibody binding reduction – U937 cells, HUTS-21 mAb, flow cytometry, validation set, VLA-4 allosteric modulator project, pilot screen (AID 2674;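 active = inhibition above 50%, about 3 SD of the validation set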;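 also: antibody binding induced by the VLA-4 ligand LDV present at three times its Kd; 0% = LDV ligand with antibody and no compound and 100% = antibody without LDV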); conditions: HUTS-21 LIBS mAb binding, at 6.7 µM, stronger effect = higher value, binding induced by LDV ligand
# Integrin beta-1 (Homo sapiens) + Integrin alpha-4 (Homo sapiens), sequence (P05556 whole entry, looked up): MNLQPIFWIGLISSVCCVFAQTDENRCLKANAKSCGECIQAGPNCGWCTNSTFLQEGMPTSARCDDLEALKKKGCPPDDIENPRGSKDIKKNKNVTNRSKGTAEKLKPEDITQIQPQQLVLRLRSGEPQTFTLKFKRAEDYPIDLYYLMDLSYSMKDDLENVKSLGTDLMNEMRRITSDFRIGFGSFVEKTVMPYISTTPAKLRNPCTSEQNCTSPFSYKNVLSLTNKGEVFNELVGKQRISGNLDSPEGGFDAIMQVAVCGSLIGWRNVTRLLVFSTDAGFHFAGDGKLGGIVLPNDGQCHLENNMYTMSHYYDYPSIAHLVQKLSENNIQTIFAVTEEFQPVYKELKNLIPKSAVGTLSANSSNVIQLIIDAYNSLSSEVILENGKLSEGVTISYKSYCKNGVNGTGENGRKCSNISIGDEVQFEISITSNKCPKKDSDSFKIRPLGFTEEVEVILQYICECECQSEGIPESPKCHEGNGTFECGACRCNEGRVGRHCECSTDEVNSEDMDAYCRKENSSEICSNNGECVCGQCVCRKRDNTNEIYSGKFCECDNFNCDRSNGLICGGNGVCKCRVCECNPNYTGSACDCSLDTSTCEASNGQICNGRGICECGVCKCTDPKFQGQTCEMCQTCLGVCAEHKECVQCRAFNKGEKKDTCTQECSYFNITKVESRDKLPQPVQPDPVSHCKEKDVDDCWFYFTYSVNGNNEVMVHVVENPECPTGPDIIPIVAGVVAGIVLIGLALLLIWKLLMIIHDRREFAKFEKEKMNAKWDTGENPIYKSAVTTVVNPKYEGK
# Integrin beta-1 (Homo sapiens) + Integrin alpha-4 (Homo sapiens), sequence (P13612 whole entry, looked up): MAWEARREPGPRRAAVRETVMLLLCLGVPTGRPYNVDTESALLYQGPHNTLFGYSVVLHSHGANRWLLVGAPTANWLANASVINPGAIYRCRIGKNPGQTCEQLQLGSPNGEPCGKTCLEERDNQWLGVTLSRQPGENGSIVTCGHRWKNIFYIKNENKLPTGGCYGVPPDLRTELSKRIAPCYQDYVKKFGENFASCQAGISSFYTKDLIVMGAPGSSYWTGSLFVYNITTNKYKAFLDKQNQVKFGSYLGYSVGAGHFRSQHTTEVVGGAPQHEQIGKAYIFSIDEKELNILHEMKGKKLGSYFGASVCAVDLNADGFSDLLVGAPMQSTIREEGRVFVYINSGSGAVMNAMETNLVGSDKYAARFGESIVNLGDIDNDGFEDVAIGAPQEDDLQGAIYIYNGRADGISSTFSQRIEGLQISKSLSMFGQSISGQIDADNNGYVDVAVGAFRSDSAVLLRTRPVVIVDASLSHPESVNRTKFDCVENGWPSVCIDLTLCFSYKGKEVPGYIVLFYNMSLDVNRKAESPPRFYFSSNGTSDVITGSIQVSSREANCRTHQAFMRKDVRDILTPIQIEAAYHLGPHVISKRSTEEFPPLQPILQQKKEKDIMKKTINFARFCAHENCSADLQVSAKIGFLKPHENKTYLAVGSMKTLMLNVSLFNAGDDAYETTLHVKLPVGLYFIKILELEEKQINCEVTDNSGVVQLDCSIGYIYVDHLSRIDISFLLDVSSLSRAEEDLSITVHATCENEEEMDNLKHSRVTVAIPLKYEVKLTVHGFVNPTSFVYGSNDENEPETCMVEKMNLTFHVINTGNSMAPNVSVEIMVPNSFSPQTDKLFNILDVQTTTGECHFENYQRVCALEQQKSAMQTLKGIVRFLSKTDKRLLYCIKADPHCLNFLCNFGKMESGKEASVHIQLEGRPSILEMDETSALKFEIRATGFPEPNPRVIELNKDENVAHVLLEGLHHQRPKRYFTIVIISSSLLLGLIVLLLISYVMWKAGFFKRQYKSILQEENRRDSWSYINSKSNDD
# [8] = calorie-restriction mimetic ROS inhibitors, yeast – validation compound set, pilot screen (AID 2706;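 active = superoxide response below 65% of plate, a cut near 3 SD across the whole screen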;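 also: yeast exposed to compound for one week at 30 degrees C before staining; 100% = mean of all compound wells on the same plate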); conditions: S. cerevisiae aging, superoxide DHE fluorescence; at 10 µM, stronger effect = lower value
# [9] = molecular target: Beta-adrenergic receptor kinase 1 (Homo sapiens) (UniProt P25098); assay: GRK2 binders displacing RNA aptamer, biochemical, validation, human GRK2, bead flow cytometry (AID 488806;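 active = aptamer binding inhibition above 30%, about 3 SD of noise from non-fluorescent compounds; inactive = inhibition at or below 30%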); conditions: bead-bound GRK2, FAM-aptamer displacement, at 10 µM, stronger effect = higher value
# Beta-adrenergic receptor kinase 1 (Homo sapiens), sequence (P25098 whole entry, looked up): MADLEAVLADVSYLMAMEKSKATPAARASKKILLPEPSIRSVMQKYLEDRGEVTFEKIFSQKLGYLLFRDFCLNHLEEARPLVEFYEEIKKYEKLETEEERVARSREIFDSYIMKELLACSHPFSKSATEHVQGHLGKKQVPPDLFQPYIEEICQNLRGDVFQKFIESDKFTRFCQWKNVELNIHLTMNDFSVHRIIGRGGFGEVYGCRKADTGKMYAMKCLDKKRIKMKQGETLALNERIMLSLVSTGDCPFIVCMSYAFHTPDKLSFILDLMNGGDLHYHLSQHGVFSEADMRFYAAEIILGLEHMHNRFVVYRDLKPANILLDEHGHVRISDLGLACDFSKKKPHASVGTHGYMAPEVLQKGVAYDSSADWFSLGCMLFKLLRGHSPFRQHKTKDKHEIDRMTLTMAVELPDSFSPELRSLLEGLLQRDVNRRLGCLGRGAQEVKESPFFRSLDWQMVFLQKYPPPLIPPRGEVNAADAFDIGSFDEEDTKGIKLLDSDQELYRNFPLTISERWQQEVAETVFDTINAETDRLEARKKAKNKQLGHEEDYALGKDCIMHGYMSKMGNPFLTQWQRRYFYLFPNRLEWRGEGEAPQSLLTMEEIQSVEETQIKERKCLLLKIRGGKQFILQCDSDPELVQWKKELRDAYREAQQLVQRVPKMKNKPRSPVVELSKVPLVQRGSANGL
# [10] = molecular target: AP-2 complex subunit beta (Homo sapiens) (UniProt P63010); assay: beta-arrestin/AP2 interaction blockers – biochemical, validation set, GST-AP2 beads, flow cytometry, pilot screen (AID 504541;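 active = inhibition above 54%, about 3 SD of non-fluorescent compounds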;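 also: AP2 carries R879A mutation and is captured from E. coli lysate; bead-bound FITC arrestin peptide fluorescence measuring arrestin peptide binding to AP2; 0% = DMSO wells and 100% = excess unlabeled arrestin peptide control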); conditions: FITC arrestin peptide, at 10 µM, stronger effect = higher value, AP2 beta2 appendage fragment, R879A mutant
# AP-2 complex subunit beta (Homo sapiens), sequence (P63010 whole entry, looked up, the tested form may be a part, one chain of several): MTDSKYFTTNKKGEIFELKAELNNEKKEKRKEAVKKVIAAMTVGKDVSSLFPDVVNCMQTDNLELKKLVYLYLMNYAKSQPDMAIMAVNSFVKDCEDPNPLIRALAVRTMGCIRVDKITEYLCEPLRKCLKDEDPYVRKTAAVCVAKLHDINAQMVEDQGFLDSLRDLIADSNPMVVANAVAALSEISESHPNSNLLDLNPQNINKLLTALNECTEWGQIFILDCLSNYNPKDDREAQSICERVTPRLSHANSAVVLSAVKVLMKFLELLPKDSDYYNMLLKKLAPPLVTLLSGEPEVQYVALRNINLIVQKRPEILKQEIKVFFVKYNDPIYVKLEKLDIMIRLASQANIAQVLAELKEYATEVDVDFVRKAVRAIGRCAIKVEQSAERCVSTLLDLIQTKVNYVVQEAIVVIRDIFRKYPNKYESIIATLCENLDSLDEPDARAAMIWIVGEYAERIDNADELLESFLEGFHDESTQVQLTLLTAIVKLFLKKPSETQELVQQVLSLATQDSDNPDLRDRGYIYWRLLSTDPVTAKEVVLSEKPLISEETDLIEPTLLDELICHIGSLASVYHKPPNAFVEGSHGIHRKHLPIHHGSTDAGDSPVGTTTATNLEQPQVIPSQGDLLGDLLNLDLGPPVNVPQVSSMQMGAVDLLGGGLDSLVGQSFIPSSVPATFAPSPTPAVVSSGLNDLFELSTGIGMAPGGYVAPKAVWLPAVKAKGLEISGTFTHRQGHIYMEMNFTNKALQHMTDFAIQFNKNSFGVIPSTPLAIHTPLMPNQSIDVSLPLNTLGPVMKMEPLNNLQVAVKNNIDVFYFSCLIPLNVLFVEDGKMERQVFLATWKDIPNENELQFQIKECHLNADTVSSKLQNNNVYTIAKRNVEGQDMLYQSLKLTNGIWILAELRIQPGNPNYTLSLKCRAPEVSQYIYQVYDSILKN
# [11] = cytosolic pH regulators acting via V-ATPase – S. cerevisiae, pHLuorin, HTS validation (AID 504600; in the data active = response above about 15%;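 also: plate controls were DMSO for no effect and reference compound for full effect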); conditions: V-ATPase proton transport, at 10 µM, stronger effect = higher value
# [12] = test system: anti-desmoglein-3 scFv antibody binding to human DSG3; assay: blockers of pathogenic pemphigus antibody–desmoglein-3 binding – biochemical, validation compound set, bead-based, flow cytometry, pilot screen (AID 588368;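 active = binding below the plate cutoff, the plate median minus 3 SD, with a reading above zero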;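 also: signal is the median channel fluorescence of bead-bound GFP antibody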); conditions: Protein G beads, DSG3-Fc, scFv-GFP binding, at 10 µM, stronger effect = lower value
# [13] = Nile Red efflux blockade in pump-expressing yeast – validation compound set, multiplex, phenotypic, pilot screen (AID 588506;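 active = efflux inhibition above 0.42, the validation set average plus 4 SD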;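 also: Nile Red retained in cells so higher fluorescence means more efflux inhibition; 0 = negative control wells and 1 = enniatin B 25 µM full block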); conditions: S. cerevisiae pump-expressing triplex, Nile Red efflux flow cytometry; at 10 µM; stronger effect = higher value; the pumps come from Candida albicans
# [14] = molecular target: ATP-binding cassette sub-family B member 6 (Homo sapiens) (UniProt Q9NP58); assay: blockers of ABCB6-driven porphyrin uptake – K562-ABCB6 cells, flow cytometry, validation set, pilot screen (AID 588550;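 active = inhibition above the screen-wide mean plus 3 SD, about 51%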;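 also: 0% = DMSO wells and 100% = benzethonium chloride 70 µM positive control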); conditions: K562-ABCB6 porphyrin accumulation, 1 h, at 10 µM, stronger effect = higher value
# ATP-binding cassette sub-family B member 6 (Homo sapiens), sequence (Q9NP58 whole entry, looked up): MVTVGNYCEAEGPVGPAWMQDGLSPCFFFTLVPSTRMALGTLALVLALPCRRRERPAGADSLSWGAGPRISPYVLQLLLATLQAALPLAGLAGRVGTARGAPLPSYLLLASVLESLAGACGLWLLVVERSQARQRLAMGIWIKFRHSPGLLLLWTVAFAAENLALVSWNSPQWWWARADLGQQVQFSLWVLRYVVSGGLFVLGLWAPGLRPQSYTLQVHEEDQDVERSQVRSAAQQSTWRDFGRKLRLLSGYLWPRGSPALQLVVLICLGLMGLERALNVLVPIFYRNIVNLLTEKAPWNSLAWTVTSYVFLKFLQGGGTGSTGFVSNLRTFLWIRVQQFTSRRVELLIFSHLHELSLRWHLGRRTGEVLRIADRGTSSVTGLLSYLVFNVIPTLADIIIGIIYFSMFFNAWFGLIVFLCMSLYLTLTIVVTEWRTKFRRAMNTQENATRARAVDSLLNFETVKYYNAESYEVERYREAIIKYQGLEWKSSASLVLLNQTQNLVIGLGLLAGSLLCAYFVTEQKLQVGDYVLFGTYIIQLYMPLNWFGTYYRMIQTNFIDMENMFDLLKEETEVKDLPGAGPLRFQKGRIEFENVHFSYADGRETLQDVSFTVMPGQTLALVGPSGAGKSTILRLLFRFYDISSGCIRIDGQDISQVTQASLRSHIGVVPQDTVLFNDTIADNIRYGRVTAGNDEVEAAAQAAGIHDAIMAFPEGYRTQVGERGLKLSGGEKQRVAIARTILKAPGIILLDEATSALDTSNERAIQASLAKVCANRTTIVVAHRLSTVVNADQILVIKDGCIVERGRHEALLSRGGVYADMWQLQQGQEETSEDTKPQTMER
# [15] = AML differentiation inducers, ER-HoxA9 marrow cells – cell-based, GFP/MAC1 double positive, flow cytometry, validation set, primary screen (AID 588685;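 active = differentiation response of at least 50%, scaled between solvent and reference control, from cells with both markers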;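 also: compound exposure lasts four days before antibody staining and flow analysis; 0% = DMSO wells and 100% = 5 µM fulvestrant positive control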); conditions: stronger effect = higher value, normalized: vehicle 0, fulvestrant 100
# [16] = molecular target: Beta-2 adrenergic receptor (Homo sapiens) (UniProt P07550); assay: agonist-induced loss of surface beta2AR – cell-based, FAP fluorogen, flow cytometry, validation set, pilot screen (AID 504459;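 active = percent response above 42, roughly 3 SD of non-fluorescent test compounds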;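 also: agonist-driven loss of surface beta2AR via internalization measured by FAP dye flow cytometry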); conditions: Am2.2-beta2AR cells, at 10 µM, stronger effect = higher value
# Beta-2 adrenergic receptor (Homo sapiens), sequence (P07550 whole entry, looked up): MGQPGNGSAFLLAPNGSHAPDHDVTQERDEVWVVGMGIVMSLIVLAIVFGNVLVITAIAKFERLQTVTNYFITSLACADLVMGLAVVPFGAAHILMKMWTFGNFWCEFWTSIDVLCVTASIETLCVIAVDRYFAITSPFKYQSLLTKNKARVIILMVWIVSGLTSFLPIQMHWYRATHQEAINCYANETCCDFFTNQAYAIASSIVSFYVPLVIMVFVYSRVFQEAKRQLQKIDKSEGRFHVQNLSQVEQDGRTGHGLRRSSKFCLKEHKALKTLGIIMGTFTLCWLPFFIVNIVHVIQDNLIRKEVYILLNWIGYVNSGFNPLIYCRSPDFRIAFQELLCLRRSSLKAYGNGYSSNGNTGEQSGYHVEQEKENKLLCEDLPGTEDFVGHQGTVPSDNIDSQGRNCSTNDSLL
SMILES,percent of DMSO control GFP [1],GFP response vs DMSO [2],percent response of DMSO control [3],GFP response vs DMSO [4],"GFP response, % of DMSO [5]",double positive events [6] [%],vesicle binding response [6],inhibition [7],superoxide response (% of plate) [8],aptamer binding inhibition [9],inhibition [10],response [11],binding (% of control) [12],efflux inhibition (fraction of control) [13],inhibition [14],differentiation response [15],response [16]
O=C1C=CC(=O)C(C2=C3C(=O)N(CCc4ccccc4)CC(=O)N3CCC2)=C1,106% (inactive),103% (inactive),102% (inactive),94.3% (inactive),104% (inactive),42.5,92.7% (inactive),-30.1% (inactive),115% (inactive),3% (inactive),12% (inactive),-0.59% (inactive),101% (inactive),-0.28 (inactive),8% (inactive),-18% (inactive),–
COc1ccc(OC)c(-c2oc3ccccc3c(=O)c2O)c1,102% (inactive),96.9% (inactive),96.9% (inactive),110% (inactive),101% (inactive),57,182% (inactive),-8.64% (inactive),102% (inactive),2% (inactive),-1.44% (inactive),5.05% (inactive),97.5% (inactive),-0.01 (inactive),-4% (inactive),-26% (inactive),–
Cn1c(=O)c2c(ncn2Cc2ccccc2)n(C)c1=O,100% (inactive),105% (inactive),88.6% (inactive),103% (inactive),109% (inactive),65.2,182% (inactive),-1.97% (inactive),96.4% (inactive),0% (inactive),–,-0.4% (inactive),104% (inactive),0 (inactive),6% (inactive),-16.8% (inactive),-23% (inactive)
COc1ccc(CN(CCN(C)C)c2ccccn2)cc1,102% (inactive),107% (inactive),108% (inactive),103% (inactive),107% (inactive),60.3,60% (inactive),2.66% (inactive),109% (inactive),0% (inactive),-5.39% (inactive),0.3% (inactive),99.3% (inactive),–,4% (inactive),2.2% (inactive),-10.3% (inactive)
O=C1CCCN1CCCn1cnc2c([nH]c3ccc(F)cc32)c1=O,105% (inactive),104% (inactive),101% (inactive),89.3% (inactive),101% (inactive),57.6,124% (inactive),10.9% (inactive),114% (inactive),-1% (inactive),-10.6% (inactive),1.63% (inactive),100% (inactive),-0.28 (inactive),10% (inactive),-27.6% (inactive),–
CC(C)C[C@H](NC(=O)NC(C)C)C(=O)O,103% (inactive),105% (inactive),95.5% (inactive),95.9% (inactive),99.8% (inactive),60.1,136% (inactive),9.63% (inactive),111% (inactive),-1% (inactive),-6.27% (inactive),-3.73% (inactive),96.8% (inactive),-0.12 (inactive),0% (inactive),-10.4% (inactive),2.78% (inactive)
Nc1nnc(-c2cccc(Cl)c2Cl)c(N)n1,101% (inactive),108% (inactive),103% (inactive),100% (inactive),103% (inactive),49.8,120% (inactive),9.63% (inactive),110% (inactive),2% (inactive),-13.2% (inactive),-3.91% (inactive),94.9% (inactive),–,4% (inactive),-8.96% (inactive),6.9% (inactive)
COC(=O)c1cc(-c2ccc(C)o2)nc2ccccc12,101% (inactive),95.9% (inactive),93.9% (inactive),109% (inactive),78.2% (inactive),45.1,76.1% (inactive),-21.7% (inactive),109% (inactive),5% (inactive),3.96% (inactive),2% (inactive),108% (inactive),0.94 (active),10% (inactive),-8.27% (inactive),–
COc1ccc2c(c1)[nH]c1c(=O)n(Cc3ccccn3)cnc12,97.7% (inactive),97.7% (inactive),101% (inactive),106% (inactive),96.1% (inactive),64,1600% (inactive),-1.74% (inactive),109% (inactive),-4% (inactive),–,-2.14% (inactive),98% (inactive),-0.5 (inactive),3% (inactive),10.3% (inactive),2.42% (inactive)
